A short description of test [1]: AP1 Signaling Pathway (AID 357; active = well fitted curve in either direction with a large enough effect, not every such curve was filed as active;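 also: ME-180 reporter cells stimulated with EGF at its EC50 level; % is scaled to controls: 0 for no effect and ±100 for the full control effect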). Conditions: ME-180 AP-1-bla reporter, EGF-induced, beta-lactamase ratio, 5 h; at 7.69 µM (top of the series) unless noted. The essentials: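 First, ME-180 AP-1-bla cells were cultured overnight at 37 °C in low-serum Opti-MEM. Next, titrated compounds with EC50 EGF were incubated 5 hours. Finally, CCF4 was added for 2.5 hours and the 460/530 nm ratio recorded.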

For test [2], the target named is Cytochrome P450 1A2 (Homo sapiens) (UniProt P05177). As to the kind of experiment: p450-cyp1a2 (AID 410; calls by dose curve; also: potency is read from the fitted curve at half-maximal effect). The essentials: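 O-Demethylation of luciferin 6' methyl ether by human CYP1A2 is monitored as luciferase luminescence. Substrate sits at Km (100uM); enzyme is 20nM. Values are scaled to 57 uM furafylline as maximal inhibition.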
Cytochrome P450 1A2 (Homo sapiens), sequence (P05177 whole entry, looked up): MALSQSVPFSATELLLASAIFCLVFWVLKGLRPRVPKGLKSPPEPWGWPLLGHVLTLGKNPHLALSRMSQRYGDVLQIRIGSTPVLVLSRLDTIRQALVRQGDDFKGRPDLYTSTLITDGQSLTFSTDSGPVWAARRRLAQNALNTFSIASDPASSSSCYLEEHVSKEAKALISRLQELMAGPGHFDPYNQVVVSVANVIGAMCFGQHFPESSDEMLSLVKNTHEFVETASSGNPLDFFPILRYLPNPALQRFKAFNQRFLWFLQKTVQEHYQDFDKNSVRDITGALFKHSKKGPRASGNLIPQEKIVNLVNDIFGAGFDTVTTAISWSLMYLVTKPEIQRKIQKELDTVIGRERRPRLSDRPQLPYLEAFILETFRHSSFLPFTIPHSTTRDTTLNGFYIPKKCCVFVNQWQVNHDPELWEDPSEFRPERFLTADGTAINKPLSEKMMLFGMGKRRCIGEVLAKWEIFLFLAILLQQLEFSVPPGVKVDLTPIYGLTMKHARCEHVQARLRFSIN
Test [3] is described as follows: NFAT Signaling Pathway (AID 444; active = well fitted curve in either direction with a large enough effect, not every such curve was filed as active;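 also: carbachol stimulus at about its EC50 of 1 µM final; % is scaled to controls: 0 for no effect and ±100 for the full control effect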). The conditions noted are these: Jurkat NFAT-bla M1, carbachol, beta-lactamase ratio, 5 h; at 7.69 µM (top of the series) unless noted. The essentials:
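Jurkat cells with NFAT-driven β-lactamase reporter and co-expressed M1 receptor, stimulated with carbachol (final 1 uM, ~EC50), compound titration, 5 h at 37 °C. CCF4 loaded 1 h at RT; 460/530 nm ratio gave %activity and AC50.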

Test [4] in a line: Stat Signaling Pathway (AID 446; active = well fitted curve in either direction with a large enough effect, not every such curve was filed as active;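 also: ME-180 cervical cancer cells given 40 pM IL-6 alongside compound; SIE-controlled beta-lactamase reporter measured as 460/530 nm FRET emission ratio; % is scaled to controls: 0 for no effect and ±100 for the full control effect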). Conditions: ME-180 (cervical carcinoma) SIE beta-lactamase reporter, IL-6 stimulated, 5 h; at 7.69 µM (top of the series) unless noted. The essentials: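 Normalization used AC90 stimulation (300 pM IL-6) and AC90 inhibition (125 nM pan-JAK inhibitor at 40 pM IL-6). The underlying signal is SIE-driven beta-lactamase in ME-180 cells after 5 h IL-6 exposure with compound.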

The target in test [5] is Glucocorticoid receptor (Homo sapiens) (UniProt P04150). As to the kind of experiment: GR-GFP Redistribution (AID 450;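 active = compounds whose dose series gives a full or clear partial fitted curve of increased nuclear translocation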; also: potency is read from the fitted curve at half-maximal effect). Conditions: U2OS GR-GFP nuclear translocation, laser cytometry, 2 h.
Glucocorticoid receptor (Homo sapiens), sequence (P04150 whole entry, looked up, the tested form may be a part): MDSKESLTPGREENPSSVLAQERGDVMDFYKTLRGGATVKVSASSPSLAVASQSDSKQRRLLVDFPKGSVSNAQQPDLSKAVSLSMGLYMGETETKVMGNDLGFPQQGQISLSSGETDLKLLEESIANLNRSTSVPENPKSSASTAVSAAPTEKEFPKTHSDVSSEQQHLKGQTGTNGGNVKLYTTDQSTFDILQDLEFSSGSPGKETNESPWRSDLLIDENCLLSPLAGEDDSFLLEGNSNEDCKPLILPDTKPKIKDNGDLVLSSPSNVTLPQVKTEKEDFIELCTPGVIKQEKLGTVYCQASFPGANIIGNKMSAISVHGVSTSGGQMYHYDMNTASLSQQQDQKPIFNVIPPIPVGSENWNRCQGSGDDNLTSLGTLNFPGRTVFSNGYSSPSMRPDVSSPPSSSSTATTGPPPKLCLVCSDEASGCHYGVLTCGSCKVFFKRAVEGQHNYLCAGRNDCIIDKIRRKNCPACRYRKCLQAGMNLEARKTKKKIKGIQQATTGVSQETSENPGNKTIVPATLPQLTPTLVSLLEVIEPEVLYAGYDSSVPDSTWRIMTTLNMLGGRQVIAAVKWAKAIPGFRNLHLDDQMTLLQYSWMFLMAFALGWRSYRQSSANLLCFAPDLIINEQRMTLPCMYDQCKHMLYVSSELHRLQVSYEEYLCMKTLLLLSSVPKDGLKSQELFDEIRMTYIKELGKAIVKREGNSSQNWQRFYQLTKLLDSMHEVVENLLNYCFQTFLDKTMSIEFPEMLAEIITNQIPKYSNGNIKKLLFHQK
The target is the same in test [6]. As to the kind of experiment: GR-EFC Redistribution (AID 451; calls by dose curve; also: potency is read from the fitted curve at half-maximal effect). The conditions noted are these: CHO-K1 GR-EFC translocation, beta-gal luminescence, 2 h. The method, boiled down: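 CHO-K1 cells expressing nuclear EA and GR-ED fragments of b-gal; compounds titrated up to 46 uM final, 2 h at 37 C. GR nuclear translocation read as complemented b-gal luminescence after 1 h RT detection.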

In test [7] the target is Mitogen-activated protein kinase 10 (Mus musculus) (UniProt Q61831). Description: JNK3 AlphaScreen Assay (AID 530; active = well fitted curve in either direction with a large enough effect, not every such curve was filed as active;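 also: kinase came from lysate of stimulated human HepG2 cells; signal reports phosphorylation of biotinylated GST-cJun 1-79 at Ser73 with 10 µM ATP; % is scaled to controls: 0 for no effect and ±100 for the full control effect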). The method, boiled down:
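Activity was read by AlphaScreen after JNK3-containing HepG2 lysate (cytokine pre-activated) phosphorylated biotinylated GST-cJun with 10 uM ATP at room temperature. Phospho-Ser73 cJun antibody with Protein-A acceptor beads provided detection.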
For orientation: Bead proximity is the source of the signal in Alpha formats.

In test [8] the target is 3',5'-cyclic-AMP phosphodiesterase 4B (Homo sapiens) (UniProt Q07343). Description: qHTS Assay for Inhibitors of PDE-IV (AID 607; active = well fitted activation curve with a large enough effect in the main read-out, with a control signal flat, not every such curve was filed as active; also: % of control where 0% means no effect). The method, boiled down: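 HEK293 ACTOne cells with CNG channel (1000/well), endogenous PDE4; membrane potential dye, compounds up to 22.9 uM final. Fluorescence Ex 535/Em 590; RO 20-1724 (100 uM final) as reference.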
3',5'-cyclic-AMP phosphodiesterase 4B (Homo sapiens), sequence (Q07343 whole entry, looked up): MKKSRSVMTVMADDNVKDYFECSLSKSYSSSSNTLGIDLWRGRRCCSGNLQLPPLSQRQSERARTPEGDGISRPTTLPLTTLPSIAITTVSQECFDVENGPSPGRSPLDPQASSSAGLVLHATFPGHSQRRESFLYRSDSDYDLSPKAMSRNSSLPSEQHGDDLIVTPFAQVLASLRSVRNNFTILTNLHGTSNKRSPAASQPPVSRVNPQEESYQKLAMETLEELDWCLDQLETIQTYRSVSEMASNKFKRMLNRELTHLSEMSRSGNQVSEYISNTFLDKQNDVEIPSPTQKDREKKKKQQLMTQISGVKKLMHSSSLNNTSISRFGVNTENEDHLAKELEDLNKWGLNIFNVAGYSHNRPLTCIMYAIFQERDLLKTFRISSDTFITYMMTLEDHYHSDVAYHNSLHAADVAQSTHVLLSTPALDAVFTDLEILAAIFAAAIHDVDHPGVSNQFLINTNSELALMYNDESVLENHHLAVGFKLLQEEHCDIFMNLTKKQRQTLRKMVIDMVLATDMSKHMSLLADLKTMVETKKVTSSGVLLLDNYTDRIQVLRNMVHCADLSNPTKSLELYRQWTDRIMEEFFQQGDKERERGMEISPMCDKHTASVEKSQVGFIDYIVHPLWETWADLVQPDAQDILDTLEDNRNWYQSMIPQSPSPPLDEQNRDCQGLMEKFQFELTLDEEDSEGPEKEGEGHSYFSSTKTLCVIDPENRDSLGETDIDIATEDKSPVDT
Test [9] deals with Cytochrome P450 3A4 (Homo sapiens) (UniProt P08684). As to the kind of experiment: qHTS Assay for Activators of Cytochrome P450 3A4 (AID 885). Also: nearly all actives have a fitted effect of over 65% in size. The essentials: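 Human CYP3A4 dealkylates Luciferin-PPXE to luciferin, which luciferase detection converts to light. Substrate was at its KM (25uM), buffer 200mM KPO4, reaction 60 min at RT.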
Cytochrome P450 3A4 (Homo sapiens), sequence (P08684 whole entry, looked up): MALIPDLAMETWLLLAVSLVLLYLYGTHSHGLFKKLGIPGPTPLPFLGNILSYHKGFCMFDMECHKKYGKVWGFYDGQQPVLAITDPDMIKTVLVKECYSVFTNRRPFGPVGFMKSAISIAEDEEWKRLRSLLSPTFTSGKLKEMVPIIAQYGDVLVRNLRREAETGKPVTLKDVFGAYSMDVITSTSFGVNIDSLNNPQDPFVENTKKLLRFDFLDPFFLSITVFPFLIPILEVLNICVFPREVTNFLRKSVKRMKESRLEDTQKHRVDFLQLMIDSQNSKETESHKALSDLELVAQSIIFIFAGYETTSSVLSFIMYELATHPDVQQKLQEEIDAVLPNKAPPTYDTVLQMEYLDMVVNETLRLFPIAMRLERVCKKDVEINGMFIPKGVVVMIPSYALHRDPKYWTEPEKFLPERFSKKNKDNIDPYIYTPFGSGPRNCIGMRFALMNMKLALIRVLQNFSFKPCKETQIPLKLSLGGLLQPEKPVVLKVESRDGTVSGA
A short description of test [10]: qHTS Assay for Lipid Storage Modulators (AID 1519; calls by dose curve). The conditions noted are these: Drosophila S3 cells, BODIPY lipid droplet/cell ratio, laser cytometry, cells loaded with oleic acid. The essentials: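 Cells seeded at 5,000 per well were treated with compounds over a concentration series and loaded with oleic acid (400 uM, as added). Lipid droplet fluorescence (488 nm excitation, 500-530 nm channel) was read by laser-scanning cytometry and normalized to 20 uM Triacsin C.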

Test [11] has as its target Ubiquitin carboxyl-terminal hydrolase 1 (Homo sapiens) (UniProt O94782). Description: Inhibitors of USP1/UAF1: Pilot qHTS (AID 504865).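 Also: rhodamine fluorescence freed from ubiquitin-rhodamine substrate followed over time; top concentration of the series differs between compounds; % is scaled to controls: 0 for no effect and ±100 for the full control effect; nearly all actives have a fitted effect of over 35% in size.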 The method, boiled down:
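1nM USP1/UAF1 + cpd, 15 min RT; start w/ Ub-Rho 150nM final; kinetic FL 480/540 nm, 6 reads q60 s. Buffer 50mM HEPES pH 7.8, 0.5mM EDTA, 1mM TCEP, 0.01% Tween-20, 0.1 mg/ml BSA.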
(In qHTS, concentration-response curves come from the screen itself.)

Test [12] deals with Cytochrome P450 3A4 (Homo sapiens) (UniProt P08684). As to the kind of experiment: qHTS Assay for Inhibitors and Substrates of Cytochrome P450 3A4 (AID 884). Also: nearly all actives have a fitted effect of over 50% in size. Also: potency is read from the fitted curve at half-maximal effect. The essentials:
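Luminescent readout of luciferin produced by CYP3A4 (20 nM) dealkylation of Luciferin-PPXE, 25 uM (its KM). NADPH-driven reaction ran 60 min at RT after 10 min compound preincubation; data scaled to 57 uM ketoconazole as 100% inhibition.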

Test [13] in a line: Confirmation and Secondary Assay for Modulators of Hemoglobin Beta Chain Splicing at IVS2 705 locus (AID 930).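 Also: HeLa cells stably expressing the EGFP-705 splicing reporter; GFP fluorescence per well restored by corrected splicing of the IVS2-705 intron in EGFP; % of control where 0% means no effect.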 The essentials: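 HeLa EGFP-705 reporter; 500 cells/well, o/n 37C 5% CO2; cpd 2 d; 488 ex/500-520 em laser scan; total peak GFP intensity/well. Ref: 500 nM […] antisense PNA.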
Test [14] in a line: Primary qHTS for small molecule stabilizers of the endoplasmic reticulum resident proteome: Secreted ER Calcium Modulated Protein (SERCaMP) assay (AID 1508630). Also: % is scaled to controls: 0 for no effect and ±100 for the full control effect. The essentials: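 The SH-SY5Y reporter protocol was run at 3 concentrations up to 38.3 uM (primary) or 11 concentrations (follow-up): 16 h compound, 100 nM thapsigargin for 4 h, then extracellular luciferase luminescence.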

Test [15] addresses Lysosomal acid glucosylceramidase (Homo sapiens) (UniProt P04062). Description: Glucocerebrosidase-p2 (AID 348; in the data active = potency below about 10 µM; also: potency is read from the fitted curve at half-maximal effect). Conditions: purified GBA, blue fluorogenic substrate, 40 min. The method, boiled down:
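Normal human glucocerebrosidase (0.2 nM) with blue fluorogenic substrate (80 uM final) in citrate/phosphate pH 5.9 with 10mM sodium taurocholate, 0.01% tween-20; 40 min RT, NaOH/glycine stop; fluorescence Ex 365/Em 440; AC50 from a titration from 0.6 nM upwards.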

Test [16] in a line: Confirmation and Secondary Assay for Modulators of Hemoglobin Beta Chain Splicing at IVS2 654 locus (AID 910).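 Also: HeLa cells stably carrying EGFP split by mutant beta-globin IVS2-654 intron; % of control where 0% means no effect.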 The essentials:
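HeLa cells stably expressing EGFP interrupted by β-globin IVS2-654 intron, seeded overnight in Opti-MEM/2% FCS, then treated 2 days at 37 °C. Restored splicing read as total peak GFP intensity per well by laser scanning cytometry (488 nm excitation, 500–520 nm emission); 500 nM antisense PNA as control.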

The target of test [17] is Rap guanine nucleotide exchange factor 3 (Homo sapiens) (UniProt O95398). Description: Confirmatory qHTS for antagonist of cAMP-regulated guanine nucleotide exchange factor 3 (EPAC1) (AID 1645880).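 Also: plate controls were DMSO only for no effect and full effect of the ATA control for full effect; nearly all actives have a fitted effect of over 55% in size.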 The essentials:
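Released BODIPY-GDP fluoresces less than Rap1-bound BODIPY-GDP; the signal is followed at 480/540 nm at 5-min intervals over 30 min, after 5 min at room temperature. Reactions contain 100 nM EPAC1, 250 nM RAP1B-BODIPY-GDP and 50 uM GDP; results are normalized to ATA and DMSO.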

The target is the same in test [18]. As to the kind of experiment: Confirmatory qHTS for agonist of cAMP-regulated guanine nucleotide exchange factor 3 (EPAC1) (AID 1645881).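 Also: EPAC1 catalysed release of BODIPY-GDP from Rap1B seen as fluorescence loss; 100% = effect of cAMP agonist control; nearly all actives have a fitted effect of over 75% in size.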
Test [19] addresses Rap guanine nucleotide exchange factor 4 (Homo sapiens) (UniProt Q8WZA2). Description: Confirmatory qHTS for agonist of cAMP-regulated guanine nucleotide exchange factor 4 (EPAC2) (AID 1645884).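 Also: nucleotide exchange releases bodipy-GDP from Rap1 and this lowers its fluorescence; % is scaled to controls: 0 for no effect and ±100 for the full control effect; nearly all actives have a fitted effect of over 65% in size.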
The target is the same in test [20]. Description: Confirmatory qHTS for antagonist of cAMP-regulated guanine nucleotide exchange factor 4 (EPAC2) (AID 1645885). Also: % is scaled to controls: 0 for no effect and ±100 for the full control effect; nearly all actives have a fitted effect of over 25% in size.
[21] abbreviates: measured here: cell count channel max response.
The mark [22] stands for this setting: measured here: lipid channel max response.

Seven compounds from PubChem BioAssay (NCATS) can be followed below.

“And” between values parts separate entries of the source, which are not always exact repeats. Equal values may be shown once. Inconclusive results are not listed. The source made the active and inactive calls. Unless noted, calls follow the shape of the dose curve; as a rule, active = well fitted curve in the direction sought with a large enough effect; inconclusive = small, poorly fitted or top-dose-only effect, or another doubt; inactive = no such curve, though single readings can be large; an effect the other way counts as inactive or inconclusive.

Ubiquitin carboxyl-terminal hydrolase 1 (Homo sapiens), sequence (O94782 whole entry, looked up): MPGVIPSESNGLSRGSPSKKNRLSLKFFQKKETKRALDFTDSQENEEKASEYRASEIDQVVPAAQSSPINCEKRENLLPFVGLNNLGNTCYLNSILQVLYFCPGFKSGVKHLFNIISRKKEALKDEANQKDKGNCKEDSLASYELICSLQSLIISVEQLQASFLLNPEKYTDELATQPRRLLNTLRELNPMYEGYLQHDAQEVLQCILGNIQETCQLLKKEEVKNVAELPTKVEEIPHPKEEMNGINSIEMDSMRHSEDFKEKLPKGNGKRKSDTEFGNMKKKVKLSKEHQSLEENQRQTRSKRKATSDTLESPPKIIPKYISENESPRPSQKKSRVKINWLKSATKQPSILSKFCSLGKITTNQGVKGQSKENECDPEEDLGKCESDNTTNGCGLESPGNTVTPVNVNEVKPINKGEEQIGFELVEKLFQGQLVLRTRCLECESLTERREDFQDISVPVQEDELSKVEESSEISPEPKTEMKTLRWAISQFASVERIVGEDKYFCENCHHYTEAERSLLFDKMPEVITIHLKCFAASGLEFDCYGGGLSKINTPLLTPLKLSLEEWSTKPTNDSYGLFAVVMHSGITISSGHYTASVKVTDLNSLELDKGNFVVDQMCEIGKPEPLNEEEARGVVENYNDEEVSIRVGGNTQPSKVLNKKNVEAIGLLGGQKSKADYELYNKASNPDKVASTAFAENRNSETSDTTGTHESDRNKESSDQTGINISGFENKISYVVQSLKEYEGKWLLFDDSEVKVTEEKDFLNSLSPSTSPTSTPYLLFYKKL
Rap guanine nucleotide exchange factor 3 (Homo sapiens), sequence (O95398 whole entry, looked up): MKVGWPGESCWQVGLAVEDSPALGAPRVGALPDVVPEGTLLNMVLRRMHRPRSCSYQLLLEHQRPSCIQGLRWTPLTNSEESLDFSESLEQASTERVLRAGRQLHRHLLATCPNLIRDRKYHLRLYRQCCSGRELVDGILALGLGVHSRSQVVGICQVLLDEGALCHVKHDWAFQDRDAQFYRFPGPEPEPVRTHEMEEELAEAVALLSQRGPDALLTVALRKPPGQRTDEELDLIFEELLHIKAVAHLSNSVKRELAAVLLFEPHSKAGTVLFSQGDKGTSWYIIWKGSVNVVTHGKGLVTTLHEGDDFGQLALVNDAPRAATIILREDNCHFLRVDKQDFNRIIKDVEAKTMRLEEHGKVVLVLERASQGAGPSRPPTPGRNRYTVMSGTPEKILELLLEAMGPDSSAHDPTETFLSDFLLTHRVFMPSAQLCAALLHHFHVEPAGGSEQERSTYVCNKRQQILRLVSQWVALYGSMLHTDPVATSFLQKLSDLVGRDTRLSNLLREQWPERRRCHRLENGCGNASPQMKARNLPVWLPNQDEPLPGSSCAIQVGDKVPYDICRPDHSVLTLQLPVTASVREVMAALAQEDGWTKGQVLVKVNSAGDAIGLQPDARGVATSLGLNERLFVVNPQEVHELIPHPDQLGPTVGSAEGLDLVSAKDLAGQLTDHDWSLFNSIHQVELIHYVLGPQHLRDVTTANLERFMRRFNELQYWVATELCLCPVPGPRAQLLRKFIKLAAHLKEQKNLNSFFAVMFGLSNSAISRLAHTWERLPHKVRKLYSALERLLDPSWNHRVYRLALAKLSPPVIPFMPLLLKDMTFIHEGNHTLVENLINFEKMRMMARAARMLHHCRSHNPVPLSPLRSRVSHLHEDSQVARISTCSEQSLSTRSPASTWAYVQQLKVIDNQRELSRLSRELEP
Lysosomal acid glucosylceramidase (Homo sapiens), sequence (P04062 whole entry, looked up): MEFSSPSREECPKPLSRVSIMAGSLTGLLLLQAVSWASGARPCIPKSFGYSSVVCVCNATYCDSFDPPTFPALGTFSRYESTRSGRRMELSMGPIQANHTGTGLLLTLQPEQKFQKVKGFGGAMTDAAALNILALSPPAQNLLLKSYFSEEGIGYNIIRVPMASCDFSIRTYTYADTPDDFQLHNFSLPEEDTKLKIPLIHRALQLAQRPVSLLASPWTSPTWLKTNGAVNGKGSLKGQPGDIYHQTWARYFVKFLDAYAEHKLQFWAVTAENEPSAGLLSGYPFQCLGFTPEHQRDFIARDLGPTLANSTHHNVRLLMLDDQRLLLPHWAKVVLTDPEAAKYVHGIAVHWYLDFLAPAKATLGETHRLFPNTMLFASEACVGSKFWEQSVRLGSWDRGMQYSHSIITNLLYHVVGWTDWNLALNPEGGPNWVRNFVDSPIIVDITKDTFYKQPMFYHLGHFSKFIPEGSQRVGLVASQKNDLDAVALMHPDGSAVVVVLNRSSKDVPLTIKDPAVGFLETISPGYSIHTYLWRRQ

With `CC[C@@]12CCCN3CCc4c(n(c5ccccc45)[C@](O)(C(=O)OC)C1)[C@H]32`, the activity change, negative = inhibition in test [1] is 13.8% [at 17.2 µM] (inactive); in test [3], -8.76% [at 17.2 µM] (inactive) and -13.1% [at 17.2 µM] (inactive); in test [10] (at 25.7 µM (top of the series)), -1.27% (inactive) and -2.91% (inactive); in test [10] (at 57.5 µM (top of the series)), 0.0973% (inactive). For the same compound, the Potency result in test [2], in test [7], in test [8], in [9] and in test [11] was “inactive” each time. Moreover, the activity, negative = inhibition in test [4] is 4.76% [at 17.2 µM] (inactive) and 8.92% [at 17.2 µM] (inactive). The Potency in test [5] was > 20.6 µM (inactive) and > 46 µM (inactive); in [6], > 20.6 µM (inactive) and > 46 µM (inactive). Besides, the max response in test [10] (setting [21]) was 5.49% and 0.925% and 3.19%; in test [10] (setting [22]), 4.14% and 0.607% and 6.95%.
As to `CCCCCC/C=C\CCCCCCCc1cccc(O)c1C(=O)O`, the Potency entry in [12] is “inactive”. In [13], the outcome was inactive. Besides, the activity change, negative = inhibition in test [10] (at 57.5 µM (top of the series)) was 8.36% (inactive). The max response in test [10] (setting [21]) came out at 7.08%; in [10] (setting [22]), 17.7%.
As for `N[C@@H](C(=O)O)c1ccc(O)c(C(=O)O)c1`, the Potency result in test [2], in test [7], in [8] and in test [11] was “inactive” throughout. The Potency in test [5] and in test [6] was > 46 µM (inactive) throughout. The result in [14] was inactive.
With `CN=C1N[C@H](c2ccccc2)N(c2ccccc2)S1`, the Potency in test [2] was 1.26 µM (active); in [5], > 46 µM (inactive). Further, the Potency result in [7] and in [9] was “inactive” throughout. In addition, the result in test [14] was inactive.
Consider `O=C(CCCc1ccc(-c2ccccc2F)cc1)Nc1ccc(O)cc1`, for which the Potency in test [12] was 31.6 µM (active). The Potency result in test [9] is “inactive”. Moreover, the result in [14] was inactive.
Consider `COc1ccc2[nH]cc(CCNc3ncnc4ccc(-c5ccccc5C#N)cc34)c2c1`, for which the Potency is > 11.4 µM (inactive) in test [15]; 3.98 µM (active) in [2]; > 46 µM (inactive) in test [5]; > 46 µM (inactive) in test [6]; 2 µM (active) in test [12]. Further, the activity change, negative = inhibition in test [1] is -21.6% (inactive); in [3] it was 29.2% (inactive); in test [10] (at 57.5 µM (top of the series)), 4.54% (inactive). In test [4], the activity, negative = inhibition was -19.5% (inactive). For the same compound, the Potency result in test [7], in [9], in test [16], in [17], in [18] and in test [19] was “inactive” in each case. Moreover, the Potency entry in test [20] was “inactive”. In addition, in test [13], the compound was classed as inactive. Further, the max response in test [10] (setting [21]) was -13.6%; in test [10] (setting [22]), -10.8%.
On to `COc1ccccc1CNc1ncnc2ccc(-c3ccccc3C#N)cc12`, for which the Potency was > 11.4 µM (inactive) in [15]; 1.26 µM (active) in test [2]; > 46 µM (inactive) in [5]; > 46 µM (inactive) in [6]; 3.98 µM (active) in test [12]. Further, the activity change, negative = inhibition in test [1] was -13.9% (inactive); in [3], 1.75% (inactive); in [10] (at 57.5 µM (top of the series)) it was -1.18% (inactive). Also, the activity, negative = inhibition in test [4] was -23% (inactive). For the same compound, the Potency entry in test [7], in [9], in test [11], in test [17], in test [18] and in [19] was “inactive” each time. Further, the Potency entry in test [20] was “inactive”. The max response turned out to be 16.4% in test [10] (setting [21]) and 14.7% in test [10] (setting [22]).
